Assay results published in PubChem BioAssay AID1421 (Emory University Molecular Libraries Screening Center, 2008).
Screen size: about 1,300 compounds; about 140 (11%) were called active. The rule behind the calls is not given here. These entries were drawn from the full list. Entries with a potency or affinity are not part of this list.

The compounds below were run against Prostaglandin E2 receptor EP2 subtype (Homo sapiens) (UniProt P43116) (assay: EP2 receptor modulators, dose response, cell-based, human EP2, PGE2 EC50 shift (AID 1421)). Conditions: EP2-expressing cells, PGE2 EC50 shift by compound; at 20 µM.
Sequence of Prostaglandin E2 receptor EP2 subtype (Homo sapiens) (P43116 whole entry, looked up): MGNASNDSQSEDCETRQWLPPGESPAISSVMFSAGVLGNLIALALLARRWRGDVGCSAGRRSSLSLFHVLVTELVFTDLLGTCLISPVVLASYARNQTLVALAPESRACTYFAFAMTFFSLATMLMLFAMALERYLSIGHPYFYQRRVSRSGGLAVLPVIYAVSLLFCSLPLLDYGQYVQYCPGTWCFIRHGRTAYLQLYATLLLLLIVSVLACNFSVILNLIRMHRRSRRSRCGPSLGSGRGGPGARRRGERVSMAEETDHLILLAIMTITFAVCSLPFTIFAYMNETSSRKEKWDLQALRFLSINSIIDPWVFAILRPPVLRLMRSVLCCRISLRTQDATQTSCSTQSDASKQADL

PGE2 EC50 with compound, inactive:
FC(F)(F)c1nnc(-c2ccccc2)nc1Sc1ccccc1 0.72 nM
c1ccc(-c2n[nH]nc2-c2ccccc2)cc1 0.21 nM
CCN1C(=O)/C(=C2/C=CC=CN2C)SC1=S 0.94 nM
Nc1ccccc1CCCC(=O)O 0.94 nM
COc1cc2ccccc2cc1C(=O)NC(=S)Nc1cccc(C(=O)O)c1 6.94 nM
O=C(Nc1ccccc1Oc1ccccc1)c1ccccc1F 0.17 nM
Cc1sc(NC(=O)CN2CCOCC2)c(C(=O)c2ccccc2)c1C 0.63 nM
CC1CCCCN1C(=O)/C(=C\c1ccccc1)c1ccccc1 (centres undefined) 0.44 nM
CCc1ccccc1NC(=S)N(Cc1ccco1)C(C)c1cccs1 (centres undefined) 0.38 nM
CCOC(=O)C1=C(N)OC(C)=C(C#N)C1c1ccco1 (centres undefined) 0.56 nM
S=c1[nH]nc(C2CCCCC2)n1Cc1ccccc1 0.39 nM
C=CCc1cc(C=O)cc(OC)c1OCc1ccc(Cl)cc1 0.92 nM
CNC(=O)NC(=O)CSc1nc(-c2cccs2)c(C#N)c(=O)[nH]1 15.8 nM
CC(Cc1ccccc1)NC(=O)C1(c2ccccc2)CCOCC1 (centres undefined) 1.12 nM
CCOC(=O)c1cnc2c(c(C)nn2C)c1Oc1ccc(Cl)cc1 0.52 nM
C=CCn1c(=O)c(C(=O)NCCc2ccccc2)c(O)c2ccccc21 0.5 nM
CC(C)Cc1nc(SCc2cccnc2)c2c(=O)n(C)c(=O)n(C)c2n1 0.37 nM
Cc1ccc2nc(SCC(=O)NCc3ccco3)c(C)cc2c1 0.5 nM
COc1cc(OC)c2c(OC)c(-c3ccc4c(c3)OCO4)c(=O)oc2c1 0.39 nM
CCC1C/C(=C/c2ccco2)C(=O)/C(=C/c2ccco2)C1 (centres undefined) 0.69 nM
Cc1cc(C)c(S(=O)(=O)c2ccccc2)c(OC(=O)c2c(Cl)cc(Cl)cc2Cl)n1 0.38 nM
c1ccc(CCc2cccnc2)nc1 0.8 nM
Cc1noc(C)c1CSc1ncnc2sc3c(c12)CCCCC3 0.42 nM
Cc1noc(C)c1CSc1ncnc2sc3c(c12)CCC(C)C3 (centres undefined) 0.4 nM
CC(=O)O[C@H]1C[C@@H](OC(C)=O)C(C)(C)C2C[C@@H](OC(C)=O)[C@]3(C)C([C@H](OC(C)=O)C[C@@]4(C)[C@H](c5ccoc5)OC(=O)[C@H]5O[C@]543)[C@]21C (some centres undefined) 0.32 nM
Cc1ccc(C)n1-n1cnc2scc(-c3cccs3)c2c1=O 0.29 nM
COC(=O)c1sccc1NC(=O)c1cc2c(s1)CCCC2 0.5 nM
COc1ccc(Cc2n[nH]c(=S)n2Cc2ccccc2)cc1Cl 0.57 nM
CCOC(=O)c1c(NC(=O)Cc2cccs2)sc(C)c1C 0.53 nM
CCOC(=O)c1c(NC(=O)c2ccc(Br)o2)sc(C)c1CC 0.27 nM
CCOC(=O)c1c(/N=C/C2C(=O)CCCC2=O)sc2c1CCCC2 0.36 nM
COC(=O)c1c(NC(=O)c2ccc(Br)s2)sc2c1CCC2 0.42 nM
COC(=O)c1c(NC(=O)Cc2cccs2)sc2c1CCCC2 0.49 nM
CCOC(=O)c1c(NC(=O)CN2CCN(C(=O)c3ccco3)CC2)sc2c1CCCC2 0.59 nM
CCOC(=O)c1c(NC(=O)c2cccs2)sc2c1CCN(C(=O)OCC)C2 0.43 nM
CCOC(=O)Nc1sc2c(c1C(=O)OCC)CCC2 0.57 nM
Cc1cccc(/N=C/c2c(O)ccc3oc4c(c23)CCCC4)n1 1.21 nM
C=CCSc1nc2ccsc2c(=O)n1-c1ccccc1 0.37 nM
Oc1ccc(/C=N/N2CCN(C3c4ccccc4-c4ccccc43)CC2)c(O)c1 0.25 nM
COc1cc(NC(=S)NC(=O)c2cc(C)cc(C)c2)ccc1NC(=O)c1cccs1 0.3 nM
O=S(=O)(c1cccs1)N1CN(Cc2cccs2)c2nc3ccccc3nc21 0.45 nM
CCOC(=O)c1c(NC(=O)CN(CC)CC)sc2c1CCN(C(=O)OCC)C2 0.29 nM
CCOC(=O)c1c(N)nn(C(=O)C(C)(C)C)c1-c1ccccc1 0.11 nM
Cc1cc(NC(=O)c2cc(-c3ccncc3)nc3c(C)cccc23)no1 0.92 nM
COC(=O)c1c(NC(=S)NN2CCOCC2)sc2c1CCCC2 0.39 nM
CCOC(=O)c1c(NC(=O)Cn2nnc3ccccc32)sc2c1CCC(C)C2 (centres undefined) 0.53 nM
CCOC(=O)c1c(NC(=O)COC(=O)Cn2c(C)nc3ccccc32)sc2c1CCCC2 0.55 nM
CC(=O)Nc1sc2c(c1C(c1cccs1)N1CCOCC1)CCCC2 (centres undefined) 0.33 nM
COC(=O)c1c(NC(=O)c2ccccc2N(C)S(=O)(=O)c2ccccc2)sc2c1CCCC2 0.38 nM
CCOC(=O)c1c(NC(=O)c2ccn(CC)n2)sc2c1CCCC2 0.33 nM
CCOC(=O)c1c(NC(=O)c2ccc(N3C(=O)[C@@H]4[C@H](C3=O)[C@H]3C=C[C@@H]4C3)cc2)sc2c1CC(C)CC2 (some centres undefined) 0.47 nM
CCOc1ccccc1COC(=O)c1cccc(-n2cnnn2)c1 0.54 nM
C/C(Cl)=C/Cn1c(SC(C)C)nc2c1c(=O)[nH]c(=O)n2C 0.83 nM
NS(=O)(=O)c1ccc(NCc2cnc3ccccc3n2)cc1 1.13 nM
Cc1ccccc1/C=C/c1nc2ccccc2c(=O)n1CCc1ccccc1 0.19 nM
COc1cc(C2Oc3cc(C4Oc5cc(O)cc(O)c5C(=O)C4O)ccc3OC2CO)ccc1O (centres undefined) 1.94 nM
CCCCC(=O)Nc1sc2c(c1C(=O)OCC)CCC(C=O)=C2Cl 1.75 nM
CCOC(=O)c1c(-c2cccs2)csc1NC(=O)CN1CCOCC1 2.48 nM
CCCC/C(=N\NC(=O)c1ccc(Br)o1)c1ccccc1 0.6 nM
